Assay results taken from the supplement of paper PMC10646978.
± gives the standard deviation.

Tests used:
Conditions in all cases: modulator concentration 10 µM
[1] = tested on: RAW-Dual (murine macrophage reporter line); assay: NF-kB reporter (SEAP) activity fold change vs agonist alone; higher = enhanced NF-kB activity
Summary of the method: (§1)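 In 384-well plates holding 50 000 RAW-Dual murine macrophage reporter cells per well, compound at 10 μM final was pre-incubated for 1 hour at 37 °C, after which a PRR agonist was added overnight. Supernatant SEAP read with QUANTI-Blue at 620 nm absorbance reported NF-κB, and Lucia luciferase read with QUANTI-Luc luminescence reported IRF. Fold change values come from dividing each reporter signal by the mean of agonist-only control wells on the same plate, averaged over replicate plates with propagated errors.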

[2] = tested on: RAW-Dual (murine macrophage reporter line); assay: IRF reporter (Lucia luciferase) activity fold change vs agonist alone; higher = enhanced IRF activity
Summary of the method: as §1

[3] = tested on: RAW-Dual (murine macrophage reporter line); assay: viability score (confluency relative to resting cells, overnight) (fraction); higher = more viable, active = viable (0.7 or more)
Summary of the method: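 A compound met the cutoff when both of two confluency masks exceeded 70% of resting cells. Those masks were made with IncuCyte software from IncuCyte images of RAW-Dual macrophages treated overnight at 10 μM final. This is the basis of the viability score, which is confluency relative to resting cells.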

[4] = agonist: CpG ODN 1826 0.5 ug/mL

| SMILES | NF-kB reporter [1, 4] | NF-kB reporter ([1]; agonist: LPS 0.1 ug/mL) | NF-kB reporter ([1]; agonist: MPLA […]) | IRF reporter ([2]; agonist: 3'3'-cGAMP 10 ug/mL) | IRF reporter ([2]; agonist: LPS 0.1 ug/mL) | IRF reporter ([2]; agonist: MPLA […]) | viability score [3] |
| --- | --- | --- | --- | --- | --- | --- | --- |
| CC(=NNC(=O)COc1ccc(Cl)cc1[N+](=O)[O-])c1cccc(Br)c1 | 0.961 ± 0.091 | 1.11 ± 0.064 | 0.89 ± 0.053 | 0.983 ± 0.032 | 1.47 ± 0.22 | 1.19 ± 0.22 | 1 (active) |
| CC1CN(C2=NC(=O)C(=Cc3ccc(-c4ccccc4Cl)o3)S2)CC(C)O1 (stereo unspecified) | 0.495 ± 0.054 | 0.841 ± 0.053 | 0.943 ± 0.089 | 0.813 ± 0.053 | 1.34 ± 0.12 | 1.44 ± 0.15 | 1.02 (active) |
| Nc1nonc1C(=O)NN=Cc1cc(Br)c(O)c(Br)c1 | 1.05 ± 0.085 | 1.01 ± 0.076 | 1.03 ± 0.054 | 0.938 ± 0.11 | 1.08 ± 0.12 | 1.05 ± 0.23 | 0.997 (active) |
| COc1ccc2cc(Br)ccc2c1CC(N)=O | 1.09 ± 0.086 | 1.07 ± 0.12 | 1.04 ± 0.046 | 0.89 ± 0.13 | 1.07 ± 0.072 | 0.961 ± 0.14 | 0.968 (active) |
| O=S(=O)(NC1CC1)c1cnn(-c2ccccc2)c1 | 0.903 ± 0.048 | 0.908 ± 0.073 | 1.08 ± 0.079 | 1.07 ± 0.062 | 1.3 ± 0.3 | 1.52 ± 0.57 | 0.964 (active) |
| CC(C)OC(=O)c1c(NC(=O)C2CC=CCC2C(=O)O)sc2c1CCCC2 (stereo unspecified) | 0.92 ± 0.12 | 0.999 ± 0.056 | 0.901 ± 0.054 | 0.965 ± 0.024 | 1.29 ± 0.18 | 1.14 ± 0.28 | 1.01 (active) |
| O=C(CCc1ccc(F)c(Cl)c1)NCCn1nccn1 | 1.06 ± 0.052 | 1.06 ± 0.11 | 0.972 ± 0.056 | 1 ± 0.068 | 1.21 ± 0.076 | 1.06 ± 0.087 | 0.992 (active) |
| COc1ccc2c3c1O[C@H]1C[C@@H](O)C=C[C@@]31CCN(C)C2 [Prestw-588] | 1.13 ± 0.077 | 1.07 ± 0.091 | 0.95 ± 0.038 | 0.997 ± 0.056 | 0.987 ± 0.046 | 0.923 ± 0.16 | 0.998 (active) |
| O=C(Nc1ncc(S(=O)(=O)c2ccc([N+](=O)[O-])cc2)s1)c1cccs1 | 1.06 ± 0.11 | 1.09 ± 0.06 | 0.914 ± 0.06 | 0.987 ± 0.03 | 1.49 ± 0.27 | 1.18 ± 0.21 | 1.01 (active) |
| COc1cccc2c1C(=O)c1c(O)c3c(c(O)c1C2=O)C[C@@](O)(C(=O)CO)C[C@@H]3O[C@H]1C[C@H](N)[C@H](O)[C@H](C)O1.Cl | 0.0942 ± 0.012 | 0.0784 ± 0.0047 | 0.178 ± 0.036 | 0.101 ± 0.014 | 0.0915 ± 0.01 | 0.127 ± 0.024 | 0.372 (inactive) |
| Cl.N=C(N)NC(=O)c1nc(Cl)c(N)nc1N.O.O | 0.856 ± 0.044 | 1.01 ± 0.087 | 1.05 ± 0.065 | 1.04 ± 0.048 | 1.2 ± 0.29 | 1.3 ± 0.46 | 0.984 (active) |
| Nc1ccc(S(=O)(=O)NCCO)cc1 | 0.983 ± 0.07 | 1.06 ± 0.12 | 0.996 ± 0.068 | 0.973 ± 0.042 | 1.4 ± 0.12 | 1.07 ± 0.11 | 1 (active) |
| O=C(CSc1nnnn1-c1ccccc1)NC12CC3CC(CC(C3)C1)C2 | 1.01 ± 0.09 | 0.967 ± 0.053 | 0.943 ± 0.059 | 0.96 ± 0.054 | 1.12 ± 0.24 | 0.933 ± 0.058 | 1.02 (active) |
